{"source": "PubChem BioAssay AID2023", "about": "(NMMLSC, 2009)", "note": "Values joined by “and” are separate entries in the source; they are usually repeats but may differ in a detail not shown here. Equal entries are not always repeated. Among all 320,000 compounds or so, about 1,100 (0.34%) were called active.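 How the source made its calls: active means GFP response vs DMSO above a set limit, about the screen mean plus 3 SD (cut at about 150% in these data); inconclusive means under 70 cell events counted for the yeast strain; inactive means the rest.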 Many of the other results were omitted from the sample, so actives are more common in it than they were. Where a structure was tested more than once in an assay, its records may differ in their call.", "data": [{"experiment": "TOR pathway LAP4-GFP level changes – S. cerevisiae, multiplex flow cytometry, MLPCN library, primary screen (AID 2023)", "details": "3 h, at 10 µM, stronger effect = higher value, median GFP as percent of DMSO wells", "values": [{"smiles": "Oc1ccc2ccccc2c1N=Nc1nccs1", "GFP response vs DMSO": "165% (active)"}, {"smiles": "Cc1ccc(C(=O)N2CCCC(c3ccccc3)=N2)cc1", "GFP response vs DMSO": "107% (inactive)"}, {"smiles": "CCOc1ccc(NC(=S)NC(=O)/C=C/c2ccc(OC)cc2)c([N+](=O)[O-])c1", "GFP response vs DMSO": "95.5% (inactive)"}, {"smiles": "Nc1c(C(=O)c2cccs2)sc2nsc(SCCN3CCCCC3)c12", "GFP response vs DMSO": "203% (active)"}, {"smiles": "COc1cc(F)c(C2=CC(=O)CC(C)(C)C2)cc1F", "GFP response vs DMSO": "118% (inactive)"}, {"smiles": "CC1C=CCC2C(=O)N(c3cccc(C(=O)N4CCCCCC4)c3)C(=O)C12", "note": "(stereo unspecified)", "GFP response vs DMSO": "97.9% (inactive)"}, {"smiles": "CC(C)CC(=O)N1CCN(Cc2cccc(Cl)c2)CC1", "GFP response vs DMSO": "102% (inactive)"}, {"smiles": "Cc1cccc(C)c1NC(=O)CN(C)C(=O)CCC(=O)c1ccccc1", "GFP response vs DMSO": "104% (inactive)"}, {"smiles": "Cc1cc(=O)n2nc(N3CCCC(C(=O)NCCC4=CCCCC4)C3)sc2n1", "note": "(stereo unspecified)", "GFP response vs DMSO": "196% (active)"}, {"smiles": "Oc1c(CN2CCCC2)cc(COCc2ccccc2)c2cccnc12", "GFP response vs DMSO": "105% (inactive)"}, {"smiles": "Cc1ccc(OCC(=O)NCCCNC(=O)c2ccco2)cc1C", "GFP response vs DMSO": "90% (inactive)"}, {"smiles": "Cc1ccc(C(CNC(=O)Nc2ccccc2)N2CCN(C)CC2)cc1", "note": "(stereo unspecified)", "GFP response vs DMSO": "102% (inactive)"}, {"smiles": "Cc1ccc(-n2cnc3ncnc(-c4ccccc4)c32)cc1", "GFP response vs DMSO": "102% (inactive)"}, {"smiles": "CCN1/C(=C/c2ccc3ccc(C)cc3[n+]2CC)Sc2ccccc21", "GFP response vs DMSO": "319% [may fluoresce green] (active)"}, {"smiles": "COc1ccc(NC(=O)/C(Cl)=C(/Cl)S(=O)Cc2ccc(C)cc2)cn1", "note": "(stereo unspecified)", "GFP response vs DMSO": "201% (active)"}, {"smiles": "O=C(OC1CCOC1=O)c1cccc(S(=O)(=O)Nc2ccc(F)cc2)c1", "note": "(stereo unspecified)", "GFP response vs DMSO": "95.1% (inactive)"}, {"smiles": "Cc1onc(-c2ccccc2)c1C(=O)NNC(=S)NC(=O)c1ccc(F)cc1", "GFP response vs DMSO": "102% (inactive)"}, {"smiles": "CCc1ccccc1NC(=O)c1cc(-c2ccc3c(c2)OCO3)on1", "GFP response vs DMSO": "93.6% (inactive)"}, {"smiles": "O=C(COc1cccnc1[N+](=O)[O-])Nc1ccc(Cl)cc1F", "GFP response vs DMSO": "178% (active)"}, {"smiles": "Cc1cc(C)nc(SCC(=O)c2ccc(Cl)cc2)n1", "GFP response vs DMSO": "91.3% (inactive)"}, {"smiles": "COc1ccc(C2(c3ccc(OC)cc3)NC(=O)N(CC(=O)Nc3cc(C)on3)C2=O)cc1", "GFP response vs DMSO": "92.2% (inactive)"}, {"smiles": "CCN(c1ccccc1)S(=O)(=O)c1cc2c(cc1C)n(C)c(=O)c(=O)n2C", "GFP response vs DMSO": "99.4% (inactive)"}, {"smiles": "COC(=O)Nc1ccc(S(=O)(=O)N2CCN(CCN3C(=O)C4C5C=CC(C5)C4C3=O)CC2)cc1", "note": "(stereo unspecified)", "GFP response vs DMSO": "95.9% (inactive)"}, {"smiles": "CCN(CC)c1ccc(S(=O)(=O)N2CCCCC2)cc1NC(=O)C1=COCCO1", "GFP response vs DMSO": "99.6% (inactive)"}, {"smiles": "NC(=O)Cc1nc2scc(-c3ccc(Cl)cc3)c2c(=O)[nH]1", "GFP response vs DMSO": "95.5% (inactive)"}, {"smiles": "CC(C)C(=O)N1CC(=O)Nc2ccc(F)cc2C1c1ccc(F)cc1", "note": "(stereo unspecified)", "GFP response vs DMSO": "108% (inactive)"}, {"smiles": "O=C(CSc1ncn[nH]1)Nc1ccc(Br)cc1Br", "GFP response vs DMSO": "93.9% (inactive)"}, {"smiles": "O=c1[nH]c(CCl)nc2cc(-c3ccc(Cl)cc3)sc12", "GFP response vs DMSO": "163% (active)"}, {"smiles": "Cc1ccccc1OCCC(=O)OCC(=O)NCCc1ccc(S(N)(=O)=O)cc1", "GFP response vs DMSO": "91.6% (inactive)"}, {"smiles": "CCOc1ccc(-n2c(SC(C)C(=O)OC)nc3c(c2=O)SCC3)cc1", "note": "(stereo unspecified)", "GFP response vs DMSO": "95.9% (inactive)"}, {"smiles": "O=C(CC1N=C2c3ccccc3N=C(SCc3ccccc3Cl)N2C1=O)NCc1ccco1", "note": "(stereo unspecified)", "GFP response vs DMSO": "97.5% (inactive)"}, {"smiles": "O=C(NC1CCCC1)C(=O)c1c[nH]c2ccccc12", "GFP response vs DMSO": "100% (inactive)"}, {"smiles": "COc1ccc(C)cc1N(CC(=O)NC(C)c1ccccc1)S(C)(=O)=O", "note": "(stereo unspecified)", "GFP response vs DMSO": "80.6% (inactive)"}, {"smiles": "CCCC(=O)Nc1ncnc2c1ncn2[C@@H]1O[C@@H]2OP(=O)(O)OC[C@H]2[C@H]1OC(=O)CCC", "GFP response vs DMSO": "103% (inactive)"}, {"smiles": "Cc1ccc(S(=O)(=O)c2nnn3c2nc(N2CCN(c4ccccn4)CC2)c2ccccc23)cc1", "GFP response vs DMSO": "104% (inactive)"}, {"smiles": "O=c1[nH]c(SCc2cccc(F)c2)nc2ccccc12", "GFP response vs DMSO": "108% (inactive)"}, {"smiles": "O=C(O)Cc1csc(-c2cccc(Oc3ccccc3)c2)n1", "GFP response vs DMSO": "110% (inactive) and 152% (active)"}, {"smiles": "COc1ccc(-c2nn(-c3ccccc3)cc2/C=N/Nc2ccccn2)cc1OC", "GFP response vs DMSO": "96.4% (inactive)"}, {"smiles": "CCOC(=O)N1CCN(C(=O)c2cn(C)c3ccc(S(=O)(=O)N(CC)CC)cc3c2=O)CC1", "GFP response vs DMSO": "102% (inactive)"}, {"smiles": "Cc1cc(C)c(OCC(=O)N(Cc2cccs2)C2CCS(=O)(=O)C2)c(C)c1", "note": "(stereo unspecified)", "GFP response vs DMSO": "98.7% (inactive)"}, {"smiles": "CCCn1nc(C(=O)Nc2ccc3nc(C)sc3c2)c2ccccc2c1=O", "GFP response vs DMSO": "102% (inactive)"}, {"smiles": "O=C(Nc1nccs1)c1cc(S(=O)(=O)N2CCOCC2)c(Cl)cc1Cl", "GFP response vs DMSO": "89.4% (inactive)"}, {"smiles": "CC(Oc1ccc2ccccc2c1)C(=O)NNC(=S)NC(=O)c1ccco1", "note": "(stereo unspecified)", "GFP response vs DMSO": "237% (active)"}, {"smiles": "Cc1ccc(CS(=O)Cc2ccc(C(=O)N3CCOCC3)o2)cc1", "note": "(stereo unspecified)", "GFP response vs DMSO": "103% (inactive)"}, {"smiles": "O=C(COC(=O)c1ccccc1Br)Nc1nnc(-c2ccccc2)o1", "GFP response vs DMSO": "115% (inactive)"}, {"smiles": "C/C(=N\\NS(=O)(=O)c1ccc(Cl)cc1)c1ccc(NC(=O)c2ccco2)cc1", "GFP response vs DMSO": "94.4% (inactive)"}, {"smiles": "CC1(C)CC(=O)CC2(C1)NCC(c1ccccc1Cl)c1c2[nH]c2ccccc12", "note": "(stereo unspecified)", "GFP response vs DMSO": "107% (inactive)"}, {"smiles": "COc1ccccc1NC(=O)C[n+]1ccccc1", "GFP response vs DMSO": "109% (inactive)"}, {"smiles": "COc1ccc(C(=O)NC(=S)NNC(=O)CCc2ccccc2)cc1", "GFP response vs DMSO": "195% (active)"}, {"smiles": "O=C(Nc1ccon1)c1nc[nH]c1C(=O)NCc1ccccc1", "GFP response vs DMSO": "94.7% (inactive)"}, {"smiles": "CCC(C)Sc1nnc(-c2c[nH]c3ccccc23)n1CCOC", "note": "(stereo unspecified)", "GFP response vs DMSO": "90.4% (inactive)"}, {"smiles": "CC12CN3CCN(CC(C3)/C1=N\\NC(=O)c1ccccc1N)C2", "GFP response vs DMSO": "102% (inactive)"}, {"smiles": "COc1cc(OC)cc(/C(N)=N/O)c1", "GFP response vs DMSO": "114% (inactive)"}, {"smiles": "CC(CCc1ccc(O)cc1)NCc1ccc(Cl)cc1Cl", "note": "(stereo unspecified)", "GFP response vs DMSO": "99.7% (inactive)"}, {"smiles": "COc1cnc(-c2ccccn2)nc1Oc1ccc(C(C)(C)C)cc1", "GFP response vs DMSO": "107% (inactive)"}, {"smiles": "C[n+]1ccc(/C=C/c2c[nH]c3ccccc23)cc1", "GFP response vs DMSO": "214% (active)"}, {"smiles": "CC(=O)Nc1ccc(N2C(=O)CC(Sc3nccc(C)n3)C2=O)cc1", "note": "(stereo unspecified)", "GFP response vs DMSO": "89.5% (inactive)"}, {"smiles": "COc1ccc(O[C@H]2C=C[C@@H](c3ccccc3)O[C@@H]2CO/N=C/C[C@@H]2C=C[C@H](OC(C)=O)[C@@H](COC(C)=O)O2)cc1", "GFP response vs DMSO": "111% (inactive)"}, {"smiles": "CC(C)=NN1C(=O)c2ccccc2NC1(C)C", "GFP response vs DMSO": "103% (inactive)"}, {"smiles": "C[C@H](NC(=O)C1CC(=O)N(c2ccc3c(c2)OCO3)C1)C(=O)NCc1ccco1", "note": "(stereo partly specified)", "GFP response vs DMSO": "94% (inactive)"}, {"smiles": "CCn1c(/C=C/c2ccc([N+](=O)[O-])o2)nc2ccccc2c1=O", "GFP response vs DMSO": "358% (active)"}]}]}
